Bioassay records: PubChem, several laboratories
This is a sample that favours compounds with a hit; in the whole collection about 3% have one here.
HIF-2a inh: HIF-2a inhibition; actives 0.72% (n = 360,000); inhibition, % at 18.8 µM; 786-0 RCC cells HIF-2a reporter, luciferase luminescence, overnight;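 active means inhibition of the luminescence signal of 40% or more relative to plate controls, in a single-dose primary screen at 18.75 µM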
Peg3 promoter: inhibitors of Peg3 promoter; HeLa PEG-Prom luciferase reporter, luminescence, overnight; inhibition, % at 20 µM; actives 1.7% (n = 360,000); AID 588405;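 active means inhibition of at least 50% at 20 µM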
KKLEB tox: counter-screen for CF NF-kB inhibitors: cytotoxicity; KKLEB CF airway cells viability, ATPlite luminescence, overnight; hits give low values; cells stimulated with P. aeruginosa culture filtrate; activity change (cytotoxicity), % at 5 µM; actives 0.36% (n = 360,000);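 active means corrected activity change at or below -50% at 5 µM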
CF NFkB inh: blocks PAF-induced NF-kB reporter in cystic fibrosis cells. KKLEB NF-kB-GFP reporter, GFP fluorescence overnight. inhibition, % at 5 µM. actives 0.86% (n = 360,000). AID 588850;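 active means at least 50% inhibition at 5 µM, scaled per plate between neutral and stimulator controls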;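 further: PAF is a Pseudomonas aeruginosa culture filtrate used as stimulus; plate controls were PAF-stimulated DMSO wells for no effect and unstimulated DMSO wells for full effect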
MITF TRPM1 inh: reduces MITF-dependent TRPM1 promoter luciferase signal; inhibition, % at 12.5 µM; SK-MEL-5 TRPM1 promoter luciferase, 24 h; actives 0.83% (n = 330,000);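 active means mean inhibition across replicates of 60% or more, whatever share of single replicates reaches that level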
EBV LMP1 NFkB: reduces LMP1-driven NF-kappaB luciferase signal; inhibition, % at 12.5 µM; LMP1-induced NF-kappaB luciferase reporter cells, luminescence; actives 0.69% (n = 350,000); in the data active means inhibition above about 41%;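 further: 0% = neutral control wells and 100% = reference inhibitor control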
The depositor's hits bear a star; ! = repeats disagree.

What do the screens show for `Nc1ccccc1/C=C/c1ccccc1N`?
HIF-2a inh: -261; Peg3 promoter: -306; KKLEB tox: 11; CF NFkB inh: 0; MITF TRPM1 inh: -55; EBV LMP1 NFkB: -35

How did Cc1ccc(C)c(NC(=O)CN2C(=O)C3CC=CCC3C2=O)c1 (stereo not drawn) do in these assays?
HIF-2a inh: 9; Peg3 promoter: -11; KKLEB tox: 5; CF NFkB inh: -2; EBV LMP1 NFkB: 4

Results for Fc1ccc(NC(=S)NNc2ncc(C(F)(F)F)cc2Cl)c(F)c1 ?
HIF-2a inh: 34; Peg3 promoter: 38; KKLEB tox: -8; CF NFkB inh: 40; MITF TRPM1 inh: inconclusive; EBV LMP1 NFkB: 45*

Results for CCNC(=O)COc1ccc(/C=C2\COc3ccccc3C2=O)cc1OC ?
HIF-2a inh: 17; Peg3 promoter: 71*; KKLEB tox: 4; CF NFkB inh: 11; MITF TRPM1 inh: -7; EBV LMP1 NFkB: 7

What do the screens show for `Cc1cccc(C(C)C)c1NC(=O)COC(=O)CCC(=O)N(CC(C)C)c1c(N)n(CC(C)C)c(=O)[nH]c1=O`?
HIF-2a inh: 7; Peg3 promoter: -15; KKLEB tox: 20; CF NFkB inh: 0; EBV LMP1 NFkB: 1

How did CC(SCc1ccccc1)C(=O)Nc1ccc(F)cc1 (stereo not drawn) do in these assays?
HIF-2a inh: -42; Peg3 promoter: -24; KKLEB tox: 10; CF NFkB inh: 6; MITF TRPM1 inh: -2; EBV LMP1 NFkB: -9

What do the screens show for `CC(C)(C)c1ccc(CC(=O)N2CCC2(C)C(=O)O)cc1` (stereo not drawn)?
HIF-2a inh: 13; Peg3 promoter: 6; KKLEB tox: -7; CF NFkB inh: 8

What do the screens show for `C[C@H](CO)N1C[C@H](C)[C@@H](CN(C)S(=O)(=O)c2cn(C)cn2)Oc2ncc(Br)cc2C1=O`?
HIF-2a inh: -2; Peg3 promoter: 2; KKLEB tox: -1; CF NFkB inh: 21; EBV LMP1 NFkB: -3

What do the screens show for `COc1cc(C2CC(=O)Nc3ccccc3S2)cc(OC)c1OC` (stereo not drawn)?
HIF-2a inh: 11; Peg3 promoter: 51*; KKLEB tox: -5; CF NFkB inh: -14; MITF TRPM1 inh: 8; EBV LMP1 NFkB: -2

What do the screens show for `C[C@@H]1CN([C@H](C)CO)C(=O)c2c(c3ccccc3n2C)-c2ccccc2CO[C@H]1CN(C)C(=O)NC1CCCCC1`?
HIF-2a inh: 6; Peg3 promoter: 3; KKLEB tox: 6; CF NFkB inh: 9; EBV LMP1 NFkB: 4

Results for CCCCOc1ccc(C(=O)N/N=C/c2ccc(OCCN3CCCCC3)c(OC)c2)cc1 ?
HIF-2a inh: 12; Peg3 promoter: 65*; KKLEB tox: -4; CF NFkB inh: -9; MITF TRPM1 inh: -7; EBV LMP1 NFkB: -8

How did Cc1ccc(SC(C)c2nc(-c3ccccc3)no2)cc1 (stereo not drawn) do in these assays?
HIF-2a inh: -140; Peg3 promoter: -102; KKLEB tox: -8; CF NFkB inh: -2; MITF TRPM1 inh: -21; EBV LMP1 NFkB: 59*

What do the screens show for `CCOC(=O)N1CCN(S(=O)(=O)N2CCCC(C(=O)NCc3cc(OC)ccc3OC)C2)CC1` (stereo not drawn)?
HIF-2a inh: 12; Peg3 promoter: -4; KKLEB tox: 9; CF NFkB inh: -11; EBV LMP1 NFkB: 15

Results for CNc1ncnc2c1ncn2[C@H]1CN(Cc2ccc(F)cc2)C[C@@H](CO)O1 ?
HIF-2a inh: 7; Peg3 promoter: 10; KKLEB tox: 1; CF NFkB inh: -9

How did N#Cc1nc(NCC(F)F)nc(Nc2cc(F)cc(F)c2)n1 do in these assays?
HIF-2a inh: 8; Peg3 promoter: 107*; KKLEB tox: 20; CF NFkB inh: 73*; MITF TRPM1 inh: 75*; EBV LMP1 NFkB: -5

Results for CCn1c(/C=C/N(C(C)=O)c2ccccc2)[n+](CCCS(=O)(=O)[O-])c2cc(Cl)c(Cl)cc21 ?
HIF-2a inh: 8; Peg3 promoter: -12; KKLEB tox: 5; CF NFkB inh: 0; MITF TRPM1 inh: 17; EBV LMP1 NFkB: 1

Results for Cc1cc(C)c(C)c(OC(=O)c2sc(Cl)nc2C)c1 ?
HIF-2a inh: 8; Peg3 promoter: 90*; KKLEB tox: -39; CF NFkB inh: 8; MITF TRPM1 inh: -5; EBV LMP1 NFkB: 17

What do the screens show for `O=C1N=c2ccccc2=C1c1sc(=S)n(NC(=O)c2ccccc2)c1O`?
HIF-2a inh: 10; Peg3 promoter: 8; KKLEB tox: -12; CF NFkB inh: 16; MITF TRPM1 inh: 6; EBV LMP1 NFkB: 0

What do the screens show for `COc1ccc(NC(=O)c2cc(-c3ccc(F)cc3OC)n[nH]2)c(C)c1`?
HIF-2a inh: -6; Peg3 promoter: -14; KKLEB tox: 5; CF NFkB inh: -23

How did COc1ccc(NC(=O)N(C)[C@H]2C[C@H]3c4[nH]c5ccc(-c6ccc(OC)cc6)cc5c4CCN3C[C@H]2[C@H](C)O)cc1 do in these assays?
HIF-2a inh: -62; Peg3 promoter: 98*; KKLEB tox: 1; CF NFkB inh: 22; EBV LMP1 NFkB: 0

How did COc1ccc(Cc2c(C3CCCCC3)nc3c(Cl)cc(C(F)(F)F)cn23)c(C)c1 do in these assays?
HIF-2a inh: -6

Results for COC(=O)[C@@H]1Cc2c([nH]c3ccccc23)C(C)(C)N1C(=O)CCl ?
HIF-2a inh: 35; Peg3 promoter: 22; KKLEB tox: -62*; CF NFkB inh: 74*; MITF TRPM1 inh: 28; EBV LMP1 NFkB: -1

What do the screens show for `COc1cc2cnc(-c3ccccc3)c(-c3ccc(C(F)(F)F)cc3)c2cc1OC`?
HIF-2a inh: -58; Peg3 promoter: 64*; KKLEB tox: 1; CF NFkB inh: 19; MITF TRPM1 inh: -13; EBV LMP1 NFkB: 14

How did CC(C)NC(=O)C1C(c2ccc(C(F)(F)F)cc2)=Nc2ccccc2N1C(=O)c1cccc(C(F)(F)F)c1 (stereo not drawn) do in these assays?
HIF-2a inh: -9

How did Fc1cccc(Cl)c1/C=N/n1c(-c2cccnc2)n[nH]c1=S do in these assays?
HIF-2a inh: 10; Peg3 promoter: 26; KKLEB tox: -17; CF NFkB inh: 5; MITF TRPM1 inh: -1; EBV LMP1 NFkB: 52*

Results for COc1ccc(/C=C2\N=C(C)OC2=O)cc1[N+](=O)[O-] ?
HIF-2a inh: 18; Peg3 promoter: 2; KKLEB tox: -8; CF NFkB inh: 8; MITF TRPM1 inh: 0; EBV LMP1 NFkB: 46*
